Whole data set: some 1,900 compounds, median “excess over highest single agent (ExcessHSA) synergy score, 6x6 matrix” near -83, cut for the lowest 2% near -370. Many of the other results were omitted from the sample, so the lowest values are more common in it than they were.
Each compound was assayed on NCI-H446 (assay: excess over highest single agent (ExcessHSA) synergy score, 6x6 matrix; higher = less synergy (more negative = stronger synergy)). Details: 72 h; CellTiter-Glo viability.

Which “excess over highest single agent” value does the source give for `CN1c2ccccc2C(=O)N2CCc3c([nH]c4ccccc34)[C@@H]21` + Cc1sc2c(c1C)C(c1ccc(Cl)cc1)=N[C@@H](CC(=O)OC(C)(C)C)c1nnc(C)n1-2 [NCGC00250412-19] here?
The value was -226.

Which “excess over highest single agent” value does the source give for `CNC(=O)c1ccc2c(C(=Nc3cccc(CN(C)C)c3)c3ccccc3)c(O)[nH]c2c1` + Cc1sc2c(c1C)C(c1ccc(Cl)cc1)=N[C@@H](CC(=O)OC(C)(C)C)c1nnc(C)n1-2 [NCGC00250412-19] here?
The value was 93.9.

How did the “excess over highest single agent” value turn out when `CCCCOc1c(C(=O)c2c(F)cc(C)cc2F)c[nH]c2nncc1-2` + Cc1sc2c(c1C)C(c1ccc(Cl)cc1)=N[C@@H](CC(=O)OC(C)(C)C)c1nnc(C)n1-2 [NCGC00250412-19] was run?
The value was -375.

How did the “excess over highest single agent” value turn out when `C/C=C1\NC(=O)[C@H]2CSSCC/C=C/[C@H](CC(=O)N[C@H](C(C)C)C(=O)N2)OC(=O)[C@H](C(C)C)NC1=O` + Cc1sc2c(c1C)C(c1ccc(Cl)cc1)=N[C@@H](CC(=O)OC(C)(C)C)c1nnc(C)n1-2 [NCGC00250412-19] was run?
Its value is -38.7.

With `c1ccc2c(Cc3c[nH]c4ccccc34)c[nH]c2c1` + Cc1sc2c(c1C)C(c1ccc(Cl)cc1)=N[C@@H](CC(=O)OC(C)(C)C)c1nnc(C)n1-2 [NCGC00250412-19] as the compound, how does the “excess over highest single agent” value read?
Its value is -83.3.

How did the “excess over highest single agent” value turn out when `O=C(NOC[C@H](O)CO)c1ccc(F)c(F)c1Nc1ccc(I)cc1F` + Cc1sc2c(c1C)C(c1ccc(Cl)cc1)=N[C@@H](CC(=O)OC(C)(C)C)c1nnc(C)n1-2 [NCGC00250412-19] was run?
The value was -276.

For `CCS(=O)(=O)Nc1ccc2[nH]c(O)c(C(=Nc3ccc(CN4CCCCC4)cc3)c3ccccc3)c2c1` + Cc1sc2c(c1C)C(c1ccc(Cl)cc1)=N[C@@H](CC(=O)OC(C)(C)C)c1nnc(C)n1-2 [NCGC00250412-19], which “excess over highest single agent” value is on record?
Its value is -393.

For `O=C(C=Cc1ccc(C=CC(=O)Nc2ccc(C3=NCCN3)cc2)cc1)Nc1ccc(C2=NCCN2)cc1` + Cc1sc2c(c1C)C(c1ccc(Cl)cc1)=N[C@@H](CC(=O)OC(C)(C)C)c1nnc(C)n1-2 [NCGC00250412-19], which “excess over highest single agent” value is on record?
The value was -46.7.

For `CC(=O)NCC(=O)N1[C@@H]2CC[C@H]1c1ccc(Nc3ncc(C(F)(F)F)c(NC4CCC4)n3)cc12` + Cc1sc2c(c1C)C(c1ccc(Cl)cc1)=N[C@@H](CC(=O)OC(C)(C)C)c1nnc(C)n1-2 [NCGC00250412-19], which “excess over highest single agent” value is on record?
Its value is -534.

Which “excess over highest single agent” value does the source give for `OCc1ccc(-c2ccc(-c3ccc(CO)s3)o2)s1` + Cc1sc2c(c1C)C(c1ccc(Cl)cc1)=N[C@@H](CC(=O)OC(C)(C)C)c1nnc(C)n1-2 [NCGC00250412-19] here?
The value was 33.9.

Which “excess over highest single agent” value does the source give for `CC(C)C(=O)Nc1ncc(-c2cc(C(F)F)nn2-c2c(Cl)cccc2Cl)s1` + Cc1sc2c(c1C)C(c1ccc(Cl)cc1)=N[C@@H](CC(=O)OC(C)(C)C)c1nnc(C)n1-2 [NCGC00250412-19] here?
The value was -105.

With `COc1ccc(-c2nc(N3CCOCC3)c3sc(CN(C)c4ncc(C(=O)NO)cn4)cc3n2)cn1` + Cc1sc2c(c1C)C(c1ccc(Cl)cc1)=N[C@@H](CC(=O)OC(C)(C)C)c1nnc(C)n1-2 [NCGC00250412-19] as the compound, how does the “excess over highest single agent” value read?
Its value is -105.

With `CN(c1ncccc1CNc1nc(Nc2ccc3c(c2)CC(=O)N3)ncc1C(F)(F)F)S(C)(=O)=O` + Cc1sc2c(c1C)C(c1ccc(Cl)cc1)=N[C@@H](CC(=O)OC(C)(C)C)c1nnc(C)n1-2 [NCGC00250412-19] as the compound, how does the “excess over highest single agent” value read?
Its value is -151.

Which “excess over highest single agent” value does the source give for `O=C1[C@H](Cc2ccc(O)cc2)N2C(=O)CCN(C(=O)NCc3ccccc3)[C@H]2CN1Cc1cccc2ccccc12` + Cc1sc2c(c1C)C(c1ccc(Cl)cc1)=N[C@@H](CC(=O)OC(C)(C)C)c1nnc(C)n1-2 [NCGC00250412-19] here?
Its value is -294.

How did the “excess over highest single agent” value turn out when `COc1cc(C(C)C)c(Oc2cnc(NC(CO)CO)nc2N)cc1I` + Cc1sc2c(c1C)C(c1ccc(Cl)cc1)=N[C@@H](CC(=O)OC(C)(C)C)c1nnc(C)n1-2 [NCGC00250412-19] was run?
The value was -119.

Which “excess over highest single agent” value does the source give for `COC(=O)c1ccc2c(C(=Nc3ccc(N(C)C(=O)CN4CCN(C)CC4)cc3)c3ccccc3)c(O)[nH]c2c1` + Cc1sc2c(c1C)C(c1ccc(Cl)cc1)=N[C@@H](CC(=O)OC(C)(C)C)c1nnc(C)n1-2 [NCGC00250412-19] here?
The value was -229.

Which “excess over highest single agent” value does the source give for `Cn1c2cc([S+](C)[O-])sc2c2cnn(Cc3cccc(N)c3)c(=O)c21` (centres undefined) + Cc1sc2c(c1C)C(c1ccc(Cl)cc1)=N[C@@H](CC(=O)OC(C)(C)C)c1nnc(C)n1-2 [NCGC00250412-19] here?
Its value is -110.

With `CS(=O)(=O)c1cccc(CNc2nc(Nc3ccc4c(c3)CCC(=O)N4)ncc2C(F)(F)F)c1` + Cc1sc2c(c1C)C(c1ccc(Cl)cc1)=N[C@@H](CC(=O)OC(C)(C)C)c1nnc(C)n1-2 [NCGC00250412-19] as the compound, how does the “excess over highest single agent” value read?
Its value is 58.6.

For `COc1ccc(-c2ccc3ncc4c(c3c2)n(-c2ccc(N3CCNCC3)c(C(F)(F)F)c2)c(=O)n4C)cn1` + Cc1sc2c(c1C)C(c1ccc(Cl)cc1)=N[C@@H](CC(=O)OC(C)(C)C)c1nnc(C)n1-2 [NCGC00250412-19], which “excess over highest single agent” value is on record?
The value was -20.2.

How did the “excess over highest single agent” value turn out when `CCCS(=O)(=O)Nc1ccc(F)c(C(=O)c2c[nH]c3ncc(-c4ccc(Cl)cc4)cc23)c1F` + Cc1sc2c(c1C)C(c1ccc(Cl)cc1)=N[C@@H](CC(=O)OC(C)(C)C)c1nnc(C)n1-2 [NCGC00250412-19] was run?
The value was -108.

For `O=C1NC(=O)/C(=C/c2cccc(C(F)(F)F)c2)S1` + Cc1sc2c(c1C)C(c1ccc(Cl)cc1)=N[C@@H](CC(=O)OC(C)(C)C)c1nnc(C)n1-2 [NCGC00250412-19], which “excess over highest single agent” value is on record?
Its value is 75.6.

With `Cn1c(=O)c2c(ncn2CC(O)CO)n(C)c1=O` (centres undefined) + Cc1sc2c(c1C)C(c1ccc(Cl)cc1)=N[C@@H](CC(=O)OC(C)(C)C)c1nnc(C)n1-2 [NCGC00250412-19] as the compound, how does the “excess over highest single agent” value read?
Its value is -73.2.

How did the “excess over highest single agent” value turn out when `Cn1c(=O)c(F)c(Nc2ccc(I)cc2F)c2c(=O)n(C[C@@H](O)CO)cnc21` + Cc1sc2c(c1C)C(c1ccc(Cl)cc1)=N[C@@H](CC(=O)OC(C)(C)C)c1nnc(C)n1-2 [NCGC00250412-19] was run?
The value was -396.

For `CCCS(=O)(=O)Nc1ccc(F)c(C(=O)c2c[nH]c3ncc(Cl)cc23)c1F` + Cc1sc2c(c1C)C(c1ccc(Cl)cc1)=N[C@@H](CC(=O)OC(C)(C)C)c1nnc(C)n1-2 [NCGC00250412-19], which “excess over highest single agent” value is on record?
The value was -97.1.

Source: the supplement of paper PMC10077471
